# The campaign covered roughly 48,000 compounds. About 13,000 (27%) showed an effect of 50% or more. This is one part of the list.
# System: Wolbachia pipientis
# Assay: Anti-Wolbachia Cell-Based Screen
# Type: functional
# Parameters: scale not given: in the data most compounds retested in dose-response had high values
# Settings: 5 µM
row,Structure (SMILES),Percent Effect [%]
1,O=C(O)C(F)(F)F.O=S(=O)(c1cccs1)N1CC[C@@H](O)[C@@H]1Cc1ccncc1,6.31
2,CC(=O)N1Cc2cnc(C(C)(C)C)nc2C1,-14.29
3,O=C(c1cccc(-n2cccn2)c1)N1CCCOC(Cn2cccn2)C1 (stereo not drawn),8.514
4,COc1cccc(C(=O)N2CCCC2c2ncc3c(n2)CCN(C)C3)c1 (stereo not drawn),114.1
5,COC(=O)c1cccc(S(=O)(=O)NC(=O)c2ccccc2F)c1,8.807
6,CNC(=O)C(c1cccc(Cl)c1)C(C)C (stereo not drawn),-9.115
7,Cc1noc(NCc2cn(C)nc2-c2cccnc2)n1,76.51
8,Cc1n[nH]c(C2CN(C(=O)c3ccc(Cl)o3)CCO2)n1 (stereo not drawn),-21.06
9,O=C1NCCN1C1CCN(Cc2nc(-c3ccoc3)no2)CC1,0.168
10,O=C(C1CN(CC2CC2)CC12CCOCC2)N1CCOCC1.O=C(O)C(F)(F)F (stereo not drawn),0.7969
11,COc1ccc(CN(C)CC(=O)NC2(C)CCS(=O)(=O)C2)cc1F (stereo not drawn),-5.934
12,c1ccc(-c2noc(CN3CCC(c4ccn[nH]4)CC3)n2)cc1,3.848
13,Cc1noc(-c2cnc(NC3CC3)nc2-c2ccco2)c1C,112.5
14,CCCn1nnc(NCc2cc(Br)cc(Br)c2OC)n1,116
15,Cc1nsc(NC(=O)N2CCCC2C)n1 (stereo not drawn),-6.715
16,O=C(c1[nH]nc(C2CC2)c1Cl)N1CCN(C2CC2)CC1,-10.68
17,CN(Cc1n[nH]c2c1CCC2)C(=O)c1cc(-c2cccn2C)n[nH]1,101.4
18,O=C(CN1CCOC(Cn2cccn2)C1)Nc1ccncc1 (stereo not drawn),-3.889
19,Cc1nnc2n1CCN(C(=O)CN(C)Cc1ccccc1)C2,125
20,Cc1cc(C)cc(NC(=O)N(CCC#N)CCCN(C)C)c1,13.87
21,COCCN1C[C@H]2CC[C@@H]1CN(Cc1cc(=O)c3cc(C)ccc3[nH]1)C2,-2.085
22,COCc1cncc2c1CCN(C(=O)c1ccc(C#N)cc1)C2.O=C(O)C(F)(F)F,122.8
23,COc1ccc(OC)c2c(C)cc(N(C)CCO)nc12,-15.31

row,Structure (SMILES),Percent Effect [%]
1,O=C1[C@H]2CN(S(=O)(=O)c3cccs3)C[C@H]2CN1CC1CC1,-15.27
2,Cc1nnc(NC(=O)NC2CCOc3ccccc32)s1 (stereo not drawn),11.11
3,O=C(c1ccc(SC(F)(F)F)cc1)N1CCOCC1c1ncon1 (stereo not drawn),-6.89
4,COCCNC(=O)CCNc1ccc(Cl)cn1,-1.356
5,Cc1cc(C)nc(NCc2cc3n(n2)CCCN(C(=O)C2CCC2)C3)n1,104.2
6,COCCNC(=O)C1CN(Cc2cccnc2)Cc2ccnn2C1.O=C(O)C(F)(F)F.O=C(O)C(F)(F)F.O=C(O)C(F)(F)F (stereo not drawn),1.319
7,CC(C)c1ccc(-n2cc(O)c(C(=O)O)n2)cc1,3.312
8,Cc1cc(C)nc(N2CCN(Cc3nccn3C)CC2)n1.O=CO,104.1
9,Cc1nc(CN(C)C2CCN(Cc3ccc4c(c3)OCCO4)C2)no1 (stereo not drawn),-0.871
10,O=C(O)C1CCN(C[C@H]2CC[C@@H](Cc3ccc4c(c3)OCO4)O2)CC1,4.381
11,c1ccc(-c2nnc3n2CCN(c2nc(C4CC4)ns2)C3)cc1,-0.2636
12,Cl.Cn1nc(C2CCCN(Cc3ccccc3)C2)c2nccnc21 (stereo not drawn),128.3
13,CNS(=O)(=O)c1ccc(CNC(=O)c2ccccn2)cc1,0.2857
14,O=C(Cn1cc(-c2ccccc2)ncc1=O)Nc1nnc[nH]1,-2.785
15,CCC1CN(CC(=O)NCC(C)C)CCO1 (stereo not drawn),14.46
16,Cc1cc(C2CCCN(CCc3ccccn3)C2)n[nH]1 (stereo not drawn),-3.98
17,CN(Cc1ccccc1Cl)C(=O)c1cc(CN2CCC(O)CC2)on1,-7.03
18,O=C(Nc1ccnc(OC2CCOC2)c1)c1ccccc1Cl (stereo not drawn),70.82
19,Cc1ccc(C(=O)N2CCC3(CCC(=O)N(CC(N)=O)C3)CC2)c(O)c1,-8.417
20,CCNC(=O)N1C[C@@H]2OCC(=O)N(CC3CC3)[C@@H]2C1,-6.422
21,Cc1nnc(NCc2ccc(Br)cc2)o1,-15.89
22,COCCN(C)CCN1CC2(CCN(C3CCNCC3)CC2)OC1=O,0.09435
23,O=C(N1CCOCC1)N1C(CN2CCOCC2)[C@]2(O)CC[C@H]1CC2 (stereo partly drawn),118.3

row,Structure (SMILES),Percent Effect [%]
1,O=C(NCCN1CCOCC1)NCc1ccccc1-n1cccn1,1.937
2,Cc1cnn(C2CCCN(C(=O)COc3ccc(C(N)=O)cc3)C2)c1 (stereo not drawn),-8.397
3,O=C1CCSCC(C(=O)N2CCOCC2)N1 (stereo not drawn),-11.6
4,COC(=O)c1ccoc1CN(C)CC(=O)NC1CCS(=O)(=O)C1 (stereo not drawn),105.9
5,CC(C)CN1Cc2c(C(=O)NC3CC3)ncn2-c2ccccc2S1(=O)=O,24.74
6,Cc1nccn1C1(C(=O)O)CCN(Cc2ccc3occc3c2)CC1,-3.386
7,CC(C)CN1C[C@H]2C[C@H](C(=O)NC3CCC3)[C@@H](C1)O2.O=C(O)C(F)(F)F,89.64
8,CCN1CCC2(CN(C(=O)N(C)C)CC23CCNCC3)C1=O.O=C(O)C(F)(F)F (stereo not drawn),-16.29
9,COc1ccccc1CNC(=O)C1=NN(c2ccc(C)cc2)C(=O)CN1,1.348
10,Cc1cc(=O)c2ccccc2n1CC1CCCN(C)C1 (stereo not drawn),-3.698
11,CCC(CO)NC(=O)Cc1ccc(NC(=O)CC2=CCCCC2)cc1 (stereo not drawn),-16.18
12,Cc1cc(CN2CCCC2c2noc(C)n2)no1 (stereo not drawn),-4.781
13,COC(=O)N1CCC(NC(=O)CC(C)CCc2ccccc2)CC1 (stereo not drawn),12.69
14,Cn1cnc2c1C(COCC1CCOCC1)CN(Cc1ccccn1)C2.O=C(O)C(F)(F)F.O=C(O)C(F)(F)F.O=C(O)C(F)(F)F (stereo not drawn),-22.25
15,CS(=O)(=O)CCOCCNc1cncc(Br)c1,-7.579
16,C1CN(c2nc3c(c(NC4CC4)n2)CN(CC2CCOC2)CC3)CCO1 (stereo not drawn),-9.007
17,CC(=O)N1CCCN(Cc2nnc(C(C)(C)C)o2)CC1,-4.735
18,CC(NCCCC#N)c1ccc(-c2ccncc2)cc1 (stereo not drawn),-12.76
19,CCC(O)CNc1ccc(-c2nc(CC(C)C)no2)cn1 (stereo not drawn),-5.208
20,CC(C)(C)OC(=O)N1CCN(S(=O)(=O)CCCC#N)C2(CCCCC2)C1,111.4
21,COc1ccc(CCN2CCC(N3CCN(C)C3=O)CC2)cc1,-2.52
22,CCC(NC(=O)NCC(=O)Nc1ccc(F)cc1)c1ccncc1 (stereo not drawn),13.9
